Bioassay records: PubChem BioAssay, National Center for Advancing Translational Sciences (NCATS)
Most compounds without a hit are left out; they make up all but 10% or so of the library.
GPT2 inh: inhibitors of human GPT2 alanine aminotransferase; Q8TD30; Recombinant GPT2, coupled pyruvate oxidase/HRP Amplex Red fluorescence; Potency, µM (highest dose often 57.7 µM), without a hit: at the highest dose activity change, negative = inhibition, usual class: inhibitors; 0.25% of 100,000 active; further: nearly all actives have a fitted effect of over 60% in size
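Fluorescence of coupled pyruvate oxidase/HRP/Amplex Red system (50uM Amplex, 30 min, dark) reports pyruvate formed by GPT2. Enzyme reaction: 10ng/uL GPT2, 2mM L-alanine, 250uM a-KG, 30 min room temperature, pH 7.5; 50uM AOA control.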
HEK293 tox: kills HEK 293 cells. Potency, µM (titrated, usually from 115 µM), for the others: at the top dose activity change, negative = cytotoxicity, most hits filed as inhibitors. 6.6% of 94,000 active. HEK 293 viability, ATP luminescence (CellTiter-Glo), 48-72 h; further: nearly all actives have a fitted effect of over 60% in size
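HEK 293 seeded at 250 cells/well receive compound via pintool. After 48 or 72 hr at 37 degree Celsius, 5% CO2 and 95% humidity, CellTiter-Glo is dispensed and luminescence read following 10 min at room temperature.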
NIH3T3 tox: kills NIH 3T3 cells. NIH 3T3 viability, CellTiter-Glo ATP luminescence, 48-72 h. Potency, µM (titrated, usually from 96.7 µM), for the others: at the top dose activity change, negative = cytotoxicity, hits mostly inhibitors. 4.3% of 94,000 active. AID 1345082; further: nearly all actives have a fitted effect of over 55% in size
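ATP-dependent luminescence (CellTiter-Glo) served as the viability signal for NIH 3T3 cells treated with compound for 48 or 72 hr at 37 °C.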
hNpr1 antagonist: antagonists of human natriuretic peptide receptor Npr1. AID 1347048. HEK293 hNpr1 GloSensor cGMP, ANP-stimulated luminescence. 1.6% of 76,000 active. Potency, µM (highest dose often 46.3 µM), inactives show top-dose activity change, negative = inhibition, hits mostly inhibitors; calls by dose curve; further: nearly all actives have a fitted effect of over 60% in size
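HEK293 cells stably expressing human Npr1 and cGMP GloSensor pGS-40F, loaded 2 h with 2% GloSensor reagent, given compound 30 min at room temperature. Luminescence read before and 20 min after 0.1 nM hNppA.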
FLuc inh: inhibitors of firefly (Photinus pyralis) luciferase | P08659 | purified P. pyralis luciferase, luminescence, biochemical | Potency, µM (highest dose often 115 µM), actives largely listed as inhibitors | 2.5% of 76,000 active | AID 1347043; further: nearly all actives have a fitted effect of over 65% in size
Target sequence (P08659 whole entry, looked up): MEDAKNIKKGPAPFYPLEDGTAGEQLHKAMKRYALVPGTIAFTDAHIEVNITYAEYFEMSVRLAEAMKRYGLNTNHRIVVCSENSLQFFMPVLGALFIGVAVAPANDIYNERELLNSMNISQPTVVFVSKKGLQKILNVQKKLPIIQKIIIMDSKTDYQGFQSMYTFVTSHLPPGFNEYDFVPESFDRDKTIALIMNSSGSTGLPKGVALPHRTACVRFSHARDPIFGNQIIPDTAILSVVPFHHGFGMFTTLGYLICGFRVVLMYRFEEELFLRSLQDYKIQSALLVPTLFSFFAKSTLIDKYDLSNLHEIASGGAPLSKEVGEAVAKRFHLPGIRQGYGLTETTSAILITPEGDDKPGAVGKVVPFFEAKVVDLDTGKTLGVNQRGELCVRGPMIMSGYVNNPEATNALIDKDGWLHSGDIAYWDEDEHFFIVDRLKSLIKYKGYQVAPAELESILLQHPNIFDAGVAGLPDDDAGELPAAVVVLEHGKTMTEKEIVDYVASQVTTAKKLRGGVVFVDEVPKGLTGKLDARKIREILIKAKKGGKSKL
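Purified P. pyralis luciferase (10nM final) in 50mM Tris acetate pH 7.5, 10mM Mg acetate, 0.01% Tween-20, 0.05% BSA with 10uM D-luciferin and 10uM ATP. Compounds titrated qHTS. Luminescence imaged on CCD.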
Numbers without * were called inactive; i = inactive; ? = inconclusive; nt = no result given; ! = not confirmed by another sample; [ ] = remark or other dose. Unless noted, the call rests on the fitted dose curve; in most records, active means well fitted curve in the direction sought with a large enough effect; inconclusive means small, poorly fitted or top-dose-only effect, or another doubt; inactive means no such curve, though single readings can be large; an effect the other way counts as inactive or inconclusive. On the % scale 0 is the no-effect control and ±100 the full control effect; potency means the concentration at half of the fitted maximal effect.

SMILES	GPT2 inh	HEK293 tox	NIH3T3 tox	hNpr1 antagonist	FLuc inh
CC(=O)N1CCC(C(=O)N2CCC(c3ccccc3)CC2)CC1	-2%[88.5 µM]	2%[172 µM]	-11%[138 µM]	nt	nt
O=C([C@@H]1C[C@H](c2ccc(F)cc2)N(Cc2ccccc2Cl)C1)N1CCN(CCO)CC1	-24%	?	?	-16%	i
COc1cc(OC)cc(-c2onc(C)c2C(=O)NCCC(c2ccccc2)c2ccccc2)c1	-1%	40µM*	?	-3%	i
COc1ncccc1-c1cc2[nH]ccc2c(C(=O)NCc2c(C)cc(C)[nH]c2=O)n1	?	?	50µM*	0%[70.6 µM]	i
COc1ccccc1-c1cccc(CN2CCC(NC(=O)Nc3ccc(C)c(F)c3)CC2)c1	i	10µM*	20µM*	nt	nt
NC(=O)Cc1c[nH]c2ncc(-c3cccc(F)c3)cc12	-11%[88.5 µM]	-13%[230 µM]	89µM*	-2%[70.6 µM]	i
CC(C)(C)CC(=O)N1CCN2C(=O)c3cc(-c4ccccc4)ccc3NC(=O)[C@H]2C1	5%[88.5 µM]	100µM*	?	-1%[70.6 µM]	i
CCn1ncc(NC(=O)Cn2ncc3cc(-c4cc(F)ccc4F)ccc32)n1	-9%	-63%	?	?	i
Cc1ccc(NC(=O)c2cc(-c3ccc[nH]3)n[nH]2)cc1	i	-8%	-14%	-1%	4µM*
CN(C)c1ccc(CN2CCNc3cc(-c4ccccc4)ncc3C2)cc1	i	?	?	-3%[70.6 µM]	i
COc1ccccc1-c1cccc(CN2CCC(NC(C)=O)CC2)c1	i	-26%	?	nt	nt
COc1ccc2nc3n(c2c1)[C@@H](CNC(C)C)COC3	2%[88.5 µM]	-14%[230 µM]	100µM*	1%[70.6 µM]	i
CC(C)c1nnsc1Cn1ncc(N(C)CCc2ccccc2)cc1=O	i	89µM*	?	1%	i
Cc1noc(C)c1-c1cc2cc(CO)oc2c(N2CCN(c3ccccn3)CC2)n1	2%[88.5 µM]	71µM*	?	-15%[70.6 µM]	i
COC(=O)[C@H]1[C@H]2C[C@H]3c4[nH]c5ccccc5c4CCN3C[C@H]2CC[C@@H]1O	i	nt	nt	nt	nt
COc1ccccc1Nc1ccnc(N2CCC[C@H]2C(=O)NCc2cccc(Cl)c2)n1	-3%	?	?	nt	nt
COc1ccc2c(c1)OCC(C(=O)NCCNc1cc(C)ccn1)C2 (stereo not given)	-1%	-15%	79µM*	2%	i
Cc1noc(C)c1-c1cc2c(cc(C)n2CCN(C)C)c(-c2ccc(CO)cc2)n1	?	79µM*	?	-21%[70.6 µM]	i
CC(=O)Nc1cccc(-c2cc3c(ccn3C)c(C(=O)NCc3cccnc3)n2)c1	-18%[88.5 µM]	?	25µM*	-21%[70.6 µM]	i
Cc1ccc(Nc2ccnc(N3CCC(NC(=O)N(C)C)CC3)n2)cc1	i	?	45µM*	nt	nt
Cc1ccc(-c2noc([C@@H]3C[C@H](NC(=O)COc4ccccc4)CN3C)n2)cc1	?	?	?	-9%[70.6 µM]	?
O=C(NCC1CC1)c1nc2c(o1)CCN(Cc1cccc(O)c1)CC2	i	?	100µM*	4%[70.6 µM]	?
O=C(Nc1ccc(Cl)cc1)N1CCN(c2nccc(Nc3ccccc3F)n2)CC1	3%	28µM*	?	nt	nt
COc1ccc(-c2ccc3c(c2)C(=O)N2CC[C@H](NC(=O)CSC)[C@H]2C(=O)N3)cc1	0%[88.5 µM]	?	?	-2%[70.6 µM]	25µM*
COCC(=O)Nc1ccc(-c2noc([C@@H]3CCCN3Cc3cccnc3)n2)cn1	3%[88.5 µM]	-19%[172 µM]	-27%[174 µM]	-1%[70.6 µM]	i
SMILES	GPT2 inh	HEK293 tox	NIH3T3 tox	hNpr1 antagonist	FLuc inh
CN1Cc2cccn2CC1CNC(=O)c1ccnn1C (stereo not given)	i	4%	-7%	1%	i
O=c1cc(-c2cccnc2)oc2c(-c3cn[nH]c3)nccc12	-2%[88.5 µM]	-23%[230 µM]	8.9µM*	1%[70.6 µM]	i
COc1ccccc1CC(=O)N1CCCc2ncc(C(=O)Nc3cccnc3)cc21	-7%[88.5 µM]	?	-20%[138 µM]	0%[70.6 µM]	i
COc1ccc([C@H]2CN(c3nnnn3-c3ccccc3)C[C@@H]2N)cc1	i	-15%	-6%	-21%	i
Cc1ccc(Nc2ccnc(N3CCCC3C(=O)NCc3cccc(Cl)c3)n2)cc1 (stereo not given)	-18%	?	?	nt	nt
CC1=C[C@@H](CN2CCC(C(N)=O)CC2)[C@H](C(C)C)C[C@H]1Cc1nnc(C(C)(C)C)o1	-2%[88.5 µM]	?	?	-4%[70.6 µM]	i
CN(Cc1cnn(-c2ccc(F)cc2)c1)c1cc(C2CC(O)C2)ncn1 (stereo not given)	i	28µM*	?	?	i
Cc1ccc2[nH]nc(C(=O)N3CCCC(N(C)CCc4ccccc4)C3)c2c1 (stereo not given)	-6%	?	-20%	1%	i
CCOC(=O)C1CCN(C(=O)c2cc(-c3ccc(OC)cc3)nc3c2cnn3C)CC1	-12%	?	?	nt	nt
O=C(CN1CCOc2c(O)cc(-c3csc4ccccc34)cc2C1)N1CCOCC1	i	?	?	-3%	i
COc1cccc(NC(=O)Cn2c(C)ccc(NC(=O)Nc3ccc(C)cc3)c2=O)c1	-7%	79µM*	?	?	1µM*
COc1ccccc1C(=O)N1CCCN(c2cc(-c3ccc(F)cc3)[nH]n2)CC1	-12%	?	?	-12%	i
Cc1cc(C)cc(-c2ccc(CN3CCCC(N[S+](=O)([O-])c4cccc(C(F)(F)F)c4)C3)cc2)c1 (stereo not given)	-11%	?	32µM*	nt	nt
O=C(NCc1ccc2c(c1)OCO2)c1cc(-c2cccc(C(F)(F)F)c2)c2nncn2n1	i	-17%	-20%	nt	nt
Cc1ccc(C(=O)N2C(C(=O)NCC(C)C)COC23CCN(C(=O)c2cccc(Cl)c2)CC3)cc1 (stereo not given)	-19%	-24%	?	-11%	i
Cc1nnc(-c2cc(-c3cccc(F)c3)ccn2)n1Cc1ccccc1	i	89µM*	?	1%[70.6 µM]	i
Cc1ccc([S+](=O)([O-])N2CCCC(C(=O)N3CCC4(CC3)CC(=O)Nc3ccccc3O4)C2)cc1 (stereo not given)	i	35µM*	?	nt	nt
O=C(NCC1CCCCC1)C1CCCCN1Cc1ccc(-c2ccsc2)cc1 (stereo not given)	-3%	?	?	nt	nt
COc1ccccc1C(=O)NC[C@@H]1C=C(C)[C@H](Cc2nc3ccccc3[nH]2)C[C@H]1C(C)C	-9%[88.5 µM]	?	32µM*	?	i
Cc1ccc(-c2nnc(C3CN(C(=O)c4n[nH]c5ccccc45)CC34CCOCC4)o2)cc1 (stereo not given)	i	?	-29%	4%	i
COc1cccc(-c2ccc(CN3CCCC(NC(=O)C(C)(C)C)C3)cc2)c1 (stereo not given)	-32%	50µM*	?	nt	nt
O=C(NC1CCOCC1)c1cc(-c2ccccc2F)cc2c1OCCN2Cc1cccnc1	-4%	?	-26%	2%	i
